# Lassa entry inh = Lassa virus entry inhibition; Lassa virus pseudotype entry inhibition, cell reporter; Potency, µM (doses to about 37.9 µM), for the others: top-dose activity change, negative = inhibition, usual class: inhibitors; 1.2% of 300,000 active; AID 540256; calls by dose curve; tested in HEK293 cells; note: potency is the fitted concentration of half-maximal effect; nearly all actives have a fitted effect of over 50% in size
# Pf growth 48h = P. falciparum growth inhibition at 48 hours (one generation). Potency, µM (top dose mostly 28.7 µM), for the others: at the highest dose activity change, negative = inhibition, most hits filed as inhibitors. P. falciparum luciferase growth in erythrocytes, 48 h. 5.9% of 310,000 active; note: potency is the fitted concentration of half-maximal effect
#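 In quantitative HTS format, infected erythrocytes bearing luciferase-reporter parasites were treated for a single generation at 37 C. Luminescence after adding detection reagent served as the growth measure.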
# HCV inhibitor = inhibitors of hepatitis C virus infection. Huh7.5.1 HCVcc-Cre infection, luciferase reporter, 44 h. Potency, µM (titrated, usually from 41.8 µM), without a hit: at the highest dose activity change, negative = inhibition, usual class: inhibitors. 3.4% of 340,000 active. AID 651820; note: potency is the fitted concentration of half-maximal effect
#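 Antiviral activity was scored by luciferase reporter output from cells infected with HCVcc-Cre (~0.5 moi) in presence of compound, 44 h infection period, cells seeded 1,000/well 4 h prior.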
# Pf growth 96h = inhibits malaria parasite growth, 96 h; P. falciparum luciferase reporter growth, 96 h; Potency, µM (titrated, usually from 28.7 µM), without a hit: at the highest dose activity change, negative = inhibition, usual class: inhibitors; AID 504834; 6.9% of 320,000 active; note: potency is the fitted concentration of half-maximal effect
#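 P. falciparum expressing integrated firefly luciferase, in erythrocytes at 2% hematocrit, 0.05% parasitemia, incubated with compounds 96 h at 37 C, 5% CO2. Growth inhibition read as loss of luminescence; two-generation exposure targets delayed-death apicoplast inhibitors.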
# HCMV antiviral = inhibitors of human cytomegalovirus. HFF cells, HCMV-luciferase reporter, 72 h; active compounds read low. activity change, negative = inhibition, % at 57.5 µM. 4.5% of 410,000 active. AID 1259415; in the data active = activity change below about -60%; inconclusive = no clear call, values can overlap the other calls; inactive = above about -39%
#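 Luciferase read-out from HCMV-luciferase-infected HFFs (MOI 1 PFU/cell) 72 h post infection at 37C; compounds added after 16 h cell attachment; activity normalized between buffer-only basal and Salinomycin (10uM) inhibitor controls.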
# Marburg entry inh = Marburg virus entry inhibition; Marburg virus pseudotyped entry inhibition, cell reporter; 1.8% of 300,000 active; Potency, µM (top dose mostly 37.8 µM), for the others: at the top dose activity change, negative = inhibition, actives largely listed as inhibitors; AID 540276; calls by dose curve; tested in HEK293 cells; note: potency is the fitted concentration of half-maximal effect
# Numbers without * were called inactive; ? = inconclusive; · = not tested or not shown; [ ] = remark or other dose. The list is not random: actives were taken first. Their share in the collection is about 14%. Unless noted, calls come from the whole dose curve; as a rule, active = well fitted inhibition curve with a large enough effect; inconclusive = small, poorly fitted or top-dose-only effect, or another doubt; inactive = no such curve, though single readings can be large or run the other way. % is set by controls: 0 for no effect and ±100 for the full control effect.
SMILES,Lassa entry inh,Pf growth 48h,HCV inhibitor,Pf growth 96h,HCMV antiviral,Marburg entry inh
CCOc1ccc(C2C(C(=O)Nc3ccccc3)=C(C)Nc3nc(SCc4cccc(OC)c4)nn32)cc1 (stereo not drawn),?,·,·,·,1.7,·
Cc1ccc2cccc(NC(=O)C(F)(F)F)c2n1,17.0%,0.5%,-10.8%,0.3%,22.2,5.3%
O=C(O)COc1ccccc1/C=N/NC(=O)c1ccc(F)cc1,5.0%[46.1 µM],23.0%,-3.9%,15.5%,-26.5,?
COc1ccc(S(=O)(=O)NCC(c2ccc(N(C)C)cc2)N2CCCC2)cc1F (stereo not drawn),?,·,·,·,-5.1,·
Cc1cc(/C=N/NC(=O)c2ccccn2)c(C)n1-c1cccc([N+](=O)[O-])c1,11.8%,-6.3%,?,4.65µM*,-26.0,2.5%[46.1 µM]
Cc1ccc(C(=O)Nc2nnc(SCc3cc(=O)n4ccc(C)cc4n3)s2)cc1,0.3%[46.1 µM],·,·,·,28.0,·
CCOC(=O)C1=CCN(S(=O)(=O)c2ccc(C)cc2)C1c1cccc(Br)c1 (stereo not drawn),·,·,·,·,-25.5,·
COC(=O)c1c[nH]n2c(=O)c(Cc3ccc(F)cc3Cl)c(C)nc12,-3.9%,-4.7%,3.1%,1.47µM*,40.8,8.8%
CCn1c(SCC(=O)N2CCOCC2)nc2c(c1=O)SC(C)C2 (stereo not drawn),-0.3%,-19.8%,0.6%,2.08µM*,?,11.7%
O=C(NC12CC3CC(CC(C3)C1)C2)N1CCC(n2nnc3ccccc32)CC1,-7.1%,?,0.5%,9.28µM*,44.3,-13.2%
CCOC(=O)[C@H]1[C@H]2COc3ccc(Br)cc3[C@H]2N2C(=O)CN(Cc3ccc(C)cc3)C(=O)[C@@]12C,·,·,?,·,-5.6,·
COC(=O)[C@]12CCCCC=C1N(Cc1cccc3ccccc13)C(=O)[C@H](CC(=O)NCc1ccc(C)o1)C2,·,·,·,·,9.2,·
O=C1C(=O)N(Cc2cccnc2)[C@@H](c2ccccn2)/C1=C(\O)c1ccccc1,·,·,·,·,·,12.5%
COc1cc(C2C3=C(COC3=O)Oc3cc4c(cc32)OCO4)cc(OC)c1OC (stereo not drawn),?,·,?,·,-84.2*,?
CCOc1cc(-c2nccc3cc(OC)c(OC)cc23)cc(OCC)c1OCC,?,10.4µM*,?,10.7µM*,-27.0,12.6µM*
CC(C)C[C@@H](NC(=O)OC(C)(C)C)C(=O)N1O[C@]23C=C[C@]14C[C@@H](O)CC[C@]4(C)C2CC[C@]1(C)[C@@H]([C@H](C)/C=C/[C@H](C)C(C)C)CC[C@H]13 (stereo partly drawn),·,·,·,·,3.6,·
COC(=O)C1=C(c2ccc(F)cc2OCc2ccccc2)C[C@@H]2CC[C@H]1N2C(=O)NCc1ccccc1OC,·,6.57µM*,-26.6%,?,34.7,·
c1ccc2c(CN3CCOCC3)c[nH]c2c1,·,6.3%,4.2%,?,19.1,·
Cc1cccc(N(C(=O)c2snc(C(N)=O)c2N)C(C(=O)NC2CCCC2)c2ccncc2)c1 (stereo not drawn),·,?,7.0%,?,-35.3,?
Cc1cccc(NC(c2ccc(O)cc2)c2ccc3ccc(C)nc3c2O)n1 (stereo not drawn),20.6µM*,·,?,66.9%,-36.2,-1.7%
Clc1ccc(CSc2nnc(Cn3cnc4ccccc43)o2)cc1,?,-13.6%,?,?,-81.2*,?
Cc1ccc(N2CCN(C(=O)c3cc(C(=O)c4ccccc4C)c[nH]3)CC2)c(C)c1,·,?,11.2µM*,?,34.6,·
COc1cc(OC)c(OC)cc1/C=C/c1nc2cc3ccccc3cc2c(=O)n1-c1ccc(F)cc1F,-20.3%[46.1 µM],·,·,·,-31.7,·
CCCCCCn1c(SCC(=O)Nc2cc(C)on2)nc2ccccc2c1=O,?,?,?,6.57µM*,-62.9*,?
O=C1NC(=S)N/C1=C/c1cccc([N+](=O)[O-])c1,10.9%,49.2%,4.2%,?,-21.8,0.8%[46.1 µM]
SMILES,Lassa entry inh,Pf growth 48h,HCV inhibitor,Pf growth 96h,HCMV antiviral,Marburg entry inh
CC(=O)Cc1nsc(NC(=O)c2ccc(F)cc2)n1,?,27.4%,7.7%,4.9%,-29.8,4.7%[46.1 µM]
CCN(C(=O)Cn1ncc2c1-c1cc(C)ccc1OC2)c1cc(Cl)ccc1OC,·,·,·,·,-26.6,?
O=C(Nc1ccc(C(F)(F)F)cc1)N[C@H]1CC[C@@]23CCCN2C(=O)CCC[C@H]3C1Cc1ccccc1 (stereo partly drawn),·,·,·,·,-22.6,·
Cc1ccc(-c2nc3ccccn3c2Nc2ccccc2C)s1,4.3%[46.1 µM],·,·,·,-12.5,-3.1%[46.1 µM]
CCOc1ccccc1N(CC(=O)Nc1ccc(OC)cc1)S(=O)(=O)c1ccccc1,·,?,?,-5.6%,?,·
COCC1=C(C(=O)OC)C(c2ccccc2)N(C(C)=O)C(=O)N1 (stereo not drawn),·,·,·,·,·,0.8%[14.2 µM]
O=c1c(-c2cc(-c3ccc(F)cc3)nc3c2COc2ccc(Cl)cc2-3)coc2ccc(F)cc12,-10.0%[46.1 µM],·,·,·,-21.4,-5.9%[46.1 µM]

# Assay outcomes as filed in PubChem BioAssay.
